A selection: hits, their analogues and other compounds. The true share with any hit is near 0.76%.
Vc quorum ag = inducers of Vibrio cholerae quorum light production without autoinducers | V. cholerae BH1578 lux reporter, luminescence, 6 h | activation, % at 18.7 µM | 0.16% of 350,000 active | AID 588436; in the data active = activation mostly above about 9.7%, no sharp cut-off; inconclusive = no clear call, values can overlap the other calls; inactive = mostly below about 3.7%
PrP 5UTR inh = inhibition of PrP 5' UTR reporter expression; cell-based PrP 5' UTR mRNA reporter, plate reader; inhibition, % (test concentration not listed); 0.35% of 340,000 active; AID 488862; in the data active = inhibition above about 52%; note: 0 = median of the neutral control wells
FadD28 FP inh = M. tuberculosis FadD28 bisubstrate binding inhibition | 0.22% of 360,000 active | FadD28 bisubstrate probe binding, fluorescence polarization | inhibition, % at 12.5 µM; in the data active = inhibition above about 8.5%, passing the limit was not always enough; inconclusive = no clear call, values can overlap the other calls
Mtb betalactam = beta-lactam sensitization of Mtb H37Rv. 0.27% of 330,000 active. M. tuberculosis H37Rv growth with meropenem, percent inhibition. inhibition, % at 25 µM. AID 434955; call rule not given here;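 note: growth measured after seven days incubation then overnight dye step; 0% = bacteria only wells and 100% = bacteria with antibiotic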
UGM FP inh = blocks M. tuberculosis UGM enzyme; AID 504406; inhibition, % at 10 µM; purified UGM, fluorescence polarization probe displacement; P9WIQ1; 0.06% of 320,000 active; in the data active = inhibition above about 10%, passing the limit was not always enough; inconclusive = no clear call, values can overlap the other calls
Rv3671c inh = inhibits the M. tuberculosis serine protease Rv3671c | P9WHR9 | inhibition, % at 5.96 µM | 0.048% of 320,000 active; in the data active = inhibition above about 38%;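 note: extracellular domain of Rv3671c used as enzyme; 0% = enzyme with DMSO and 100% = no enzyme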
Target sequence (P9WHR9 whole entry, looked up, the tested form may be a part): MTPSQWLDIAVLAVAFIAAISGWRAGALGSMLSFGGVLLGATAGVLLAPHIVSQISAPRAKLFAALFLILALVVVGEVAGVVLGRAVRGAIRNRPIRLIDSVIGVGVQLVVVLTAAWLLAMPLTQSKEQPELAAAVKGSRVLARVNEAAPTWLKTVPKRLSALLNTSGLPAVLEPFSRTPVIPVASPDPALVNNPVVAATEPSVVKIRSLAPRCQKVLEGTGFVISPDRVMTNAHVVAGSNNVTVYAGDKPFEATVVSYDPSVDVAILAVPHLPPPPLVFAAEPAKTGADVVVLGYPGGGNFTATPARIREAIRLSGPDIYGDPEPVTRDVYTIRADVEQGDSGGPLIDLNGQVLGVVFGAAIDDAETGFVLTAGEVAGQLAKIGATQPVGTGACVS
PrP UTR cherry = prion 5' UTR mRNA inhibition, cherry-pick retest; shares compounds with PrP 5UTR inh; cell-based prion protein 5' UTR reporter, plate reader; inhibition, % at 2.5 µM; 48% of 1,100 active; AID 504592; in the data active = inhibition above about 54%; inconclusive = no clear call, values can overlap the other calls
Starred values were filed as active, the others as inactive; i = inactive; ? = inconclusive; . = no result shown; ! = a repeat was not active.

SMILES | Vc quorum ag | PrP 5UTR inh | FadD28 FP inh | Mtb betalactam | UGM FP inh | Rv3671c inh | PrP UTR cherry
COc1ccc(CNC(=O)CCn2c(=O)oc3ccccc32)c(OC)c1 | i | -0.8 | -0.5 | -1.9 | 5.0 | -6.0 | .
COc1ccc(S(=O)(=O)N(C)C[C@H]2Oc3c(NC(=O)Nc4c(C)noc4C)cccc3C(=O)N([C@H](C)CO)C[C@@H]2C)cc1 | -0.3 | -8.4 | -0.1 | -2.6 | 1.6 | 6.1 | .
Cc1ccc(S(=O)(=O)CC(=O)Nc2ccc(S(=O)(=O)Nc3ccccn3)cc2)cc1 | -0.7 | 80.2* | -0.6 | 2.5 | -0.8 | -1.5 | -19.6
Cc1ccc(C(=O)N/N=C2/NC(=O)CC(C(=O)Nc3ccccc3)S2)cc1 (stereo not drawn) | i | -10.2 | -0.4 | -0.1 | 0.4 | 10.8 | .
CNS(=O)(=O)c1ccc(Cl)nc1 | -0.3 | -13.8 | -4.2 | 6.6 | 1.1 | 7.3 | .
CC1(C)CC(=O)C(C=Nc2ccc(O)cc2)=C(O)C1 | i | -14.3 | -2.6 | -8.5 | 1.0 | -0.7 | .
Cc1cc(C(=O)COC(=O)c2ccccc2NCCO)c(C)n1CC1CCCO1 (stereo not drawn) | i | 19.0 | -1.1 | 12.9 | -0.6 | -8.5 | .
COCCn1c(C)cc(C2=NNC(=Nc3ccccc3F)SC2)c1C | -0.1 | 67.1* | -3.0 | 9.6 | -0.9 | -5.2 | ?
COc1ccc(Cl)cc1NC(=O)/C=C\C(=O)O | -0.5 | 69.9* | -2.5 | . | -2.4 | -4.9 | -9.8
c1ccc2ncccc2c1 | -0.6 | 62.9* | 0.9 | -0.8 | . | 0.2 | 6.1
CCC(=NCCO)c1c(O)n(C2CCCCC2)c(=O)[nH]c1=O | . | -59.5 | -5.2 | 1.7 | -0.3 | -3.7 | .
Cc1ccc(N2CC(C(=O)NCc3ccccn3)CC2=O)cc1 (stereo not drawn) | i | -46.4 | -1.7 | -1.7 | 0.2 | -1.1 | .
CCOc1ccc(OCc2cccc(C(=O)N3CCOCC3)c2)cc1 | -1.4 | 60.9* | -1.3 | 1.2 | 1.2 | -5.5 | 70.0*
COc1ccc(OC)c(S(=O)(=O)N2Cc3ccccc3CC2C(=O)Nc2nccs2)c1 (stereo not drawn) | -4.5 | 68.7* | -1.8 | 21.0 | 0.1 | -10.3 | -32.6
COc1cccc(-c2ccc3ncnc(NCc4cc(C)cs4)c3c2)c1 | -0.6 | 61.3* | -9.7 | 96.5 | -2.2 | -50.9 | -3.0
CCn1c(C)cc(C(=O)COC(=O)c2ccccc2[N+](=O)[O-])c1C | i | 94.5* | . | 0.3 | 1.2 | -1.1 | 96.9*
CC(C)Oc1ccccc1C1(c2ccccc2)NC(=O)NC1=O (stereo not drawn) | i | -18.4 | -2.1 | 2.1 | -1.0 | 3.2 | .
COc1ccccc1-c1nnc(SCC(=O)NC2CCCCC2)o1 | -0.2 | 75.5* | 0.4 | ? | 0.2 | -3.2 | -3.7
O=C1ON=C(c2ccccc2[N+](=O)[O-])/C1=C/c1cccc([N+](=O)[O-])c1O | 1.2 | 89.7* | -1.7 | -4.0 | -3.7 | 9.1 | 2.3
Cn1cccc1/C=C1/C(=O)NC(=O)N(Cc2ccc(F)cc2)C1=O | i | -14.5 | 0.6 | . | 0.1 | 2.1 | .
COc1cc2cc(c1Cl)N(C)C(=O)CC(OC(=O)C(C)N(C)C(C)=O)C1(C)OC1C(C)C1CC(O)(NC(=O)O1)C(OC)C=CC=C(C)C2 (stereo not drawn) | i | 52.7* | -3.9 | . | . | . | 92.3*
CC12CCC3C(CCC4(O)CC(O)CCC34C=NO)C1(O)CCC2C1=COC(=O)C1 (stereo not drawn) | i | 88.7* | -1.4 | . | . | . | 85.3*
CCOc1cc(/C=C2\SC(=O)N(CC(=O)Nc3ccccc3F)C2=O)cc([N+](=O)[O-])c1O | i | -12.9 | ? | 22.3 | -2.2 | 7.2 | .
COC(=O)C1CCN(C2CN(Cc3ccc(F)cc3)S(=O)(=O)C2)CC1 (stereo not drawn) | . | . | -3.5 | . | . | . | .
CC(C)(C)S(=O)(=O)c1cnc(N2CCCC2)nc1N | -0.7 | -3.1 | -0.7 | 1.2 | -0.8 | 4.1 | .
SMILES | Vc quorum ag | PrP 5UTR inh | FadD28 FP inh | Mtb betalactam | UGM FP inh | Rv3671c inh | PrP UTR cherry
CCCCn1c(=O)c(C(=O)NC(C)c2ccccc2)c(O)c2ccccc21 (stereo not drawn) | i | -15.9 | 2.8 | 0.6 | -2.0 | 0.8 | .
COc1ccc(NC(=O)N(C)C[C@H]2Oc3ccc(NC(=O)Nc4ccc(C(F)(F)F)cc4)cc3C(=O)N([C@H](C)CO)C[C@@H]2C)cc1 | 0.2 | 65.4* | -2.1 | 1.7 | 2.0 | -130.3 | -23.2
COc1cc(SC)ccc1C(=O)Nc1ccc(Cl)cn1 | -0.2 | 60.0* | -2.9 | -2.6 | 0.1 | -6.1 | 55.3*
O=C1CCCCCN1C(=O)c1ccccc1 | . | -18.7 | -2.3 | . | . | . | .
CC(C(=O)Nc1ccccc1Br)c1ccc([N+](=O)[O-])cc1 (stereo not drawn) | i | 2.6 | -1.8 | -3.9 | -4.2 | -2.5 | .
O=C1/C(=C/c2ccccc2)CCCc2ccccc21 | -1.4 | -39.1 | 0.6 | 1.1 | -2.3 | 5.6 | .
O=C(NC(=S)Nn1cnnc1)c1ccccc1Cl | i | 78.3* | 0.0 | 1.8 | 13.2* | 4.7 | -6.3
CCOc1ccccc1C1CC(=O)Nc2cc3c(cc21)OCCO3 (stereo not drawn) | i | 56.0* | 1.3 | 10.2 | -4.6 | -3.0 | 84.0*
Cc1cc(C)c2c(N)c(C(=O)Nc3ncc(C)s3)sc2n1 | -0.7 | 89.2* | -0.6 | 3.2 | 1.1 | 1.8 | 83.6*
Cc1ccc(S(=O)(=O)NCCN2CCOCC2)c(C)c1C | -0.2 | -3.0 | -0.9 | 0.3 | 0.4 | 3.9 | .
CC(=NNC(=O)c1ccncc1)c1ccccc1Cl | i | -12.0 | -2.0 | . | . | . | .
Cc1ccc(N2C(=O)c3cccc4c(N)ccc(c34)C2=O)c2cccnc12 | -0.4 | 73.8* | 0.2 | 3.1 | 7.2 | -21.1 | 85.6*
CC(=O)n1cc(-c2ccncc2)c2ccccc21 | -0.1 | 54.8* | -4.8 | -2.5 | -0.9 | 7.1 | -3.1
c1ccc2nc(-c3ccc(N4CCOCC4)cc3)ccc2c1 | -0.4 | 74.6* | -1.1 | 9.5 | -0.6 | -0.9 | 66.6*
CCN1C(=O)[C@H]2[C@H]3CN=C(SCC4CC4)N3[C@@](Cc3ccccc3)(C(=O)OC)[C@H]2C1=O | i | 64.4* | -1.2 | . | . | . | -1.1
Cc1cc(C(=O)COC(=O)c2ccccc2Br)c(C)n1CC1CCCO1 (stereo not drawn) | -0.1 | 77.4* | 0.0 | -9.5 | 1.1 | 5.4 | 70.9*
CCOC(=O)N1CCN(S(=O)(=O)N2CCCC(C(=O)NCCc3ccc(C)cc3)C2)CC1 (stereo not drawn) | -0.9 | -22.7 | 0.3 | 5.4 | -2.1 | 0.7 | .
COc1ccc(CC(=O)OCC(=O)N2CCN(S(=O)(=O)c3ccc(C)cc3C)CC2)cc1 | -0.6 | 88.5* | -2.6 | 9.2 | -2.1 | -5.0 | -12.2
CC1CCCCN1CCCNC(=O)c1cc(Br)c(Br)[nH]1 (stereo not drawn) | -0.2 | 81.6* | -2.6 | -6.0 | -2.5 | 4.1 | 6.1
CCCN(CCC)C(=O)c1ccc2c(=O)n(Cc3ccco3)c(=S)[nH]c2c1 | i | 82.8* | -3.9 | 0.0 | -1.9 | 1.5 | 17.3
CC(C)(C)C1C/C(=C/c2ccccn2)C(=O)/C(=C/c2ccccn2)C1 (stereo not drawn) | 3.3 | 91.6* | -4.1 | 100.1 | 0.4 | -8.2 | 97.0*
O=C(c1ccc(OC2CCN(CCO)CC2)cc1)N1CCCC1 | i | -16.4 | 1.5 | ? | -1.2 | 4.7 | .
COc1cccc(-n2nnnc2SCC(=O)NC2CCCCC2)c1 | i | -32.8 | -4.2 | 1.1 | -0.6 | -1.7 | .

Compound activity from PubChem BioAssay.
